# From PubChem
# IL1B secr inh – inflammasome signaling inhibition, IL-1 beta readout. THP-1 LPS/ATP IL-1B secretion, AlphaLISA, 16 h; stronger effect = lower value. AID 743279. hit rate 4.7% among 360,000. activity change, % at 57.5 µM; in the data active means activity change below about -50%; inconclusive means mostly about -30% to -49%; further: on the % scale 0 is the no-effect control and ±100 the full control effect
#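 Secreted IL-1B measured by AlphaLISA bead assay after 16 h compound exposure of THP-1 cells; compounds (final up to 57.5 uM) added 1 h before LPS (250 ng/mL) and ATP (1.25 mM) stimulation; lower signal means less secretion.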
# HepG2 tox – kills HepG2 cells in TGF-b inhibitor counter-screen; HepG2 CAGA-GFP viability, ATP luminescence, 18 h; Potency, µM (highest dose often 46.1 µM), for the others: at the highest dose activity change, negative = cytotoxicity, most hits filed as cytotoxic; AID 588856; hit rate 0.76% among 410,000; further: potency means the concentration at half of the fitted maximal effect
#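 HepG2 CAGA-GFP cells (1000/well, DMEM with 1% FBS) received compound, then TGF-beta at 500 pg/mL final, and were incubated 18 hours at 37 degrees C. Viability was read by CellTiter-Glo luminescence. Media-only wells were set as complete cell-killing and DMSO as no toxicity.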
# TDP1 cell noCPT – qHTS for Inhibitors of human tyrosyl-DNA phosphodiesterase 1 (TDP1): qHTS in cells in absence of CPT; DT40 Tdp1-/- hTDP1 cells, no CPT, ATP luminescence, 48 h; hit rate 15% among 420,000; Potency, µM (series often up to 46.2 µM), without a hit: at the top dose activity change, negative = growth inhibition, actives largely listed as inhibitors; AID 686978, 2013; further: potency means the concentration at half of the fitted maximal effect; on the % scale 0 is the no-effect control and ±100 the full control effect; nearly all actives have a fitted effect of over 55% in size
#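 Growth kinetics read by CellTiter-Glo luminescence after ≥48 hr at 37 °C. Cells: DT40 Tdp1-/- stably carrying human TDP1, 400 per well, compound exposure in the absence of CPT (DMSO vehicle).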
# ASM inhibitor – inhibitors of human secretory acid sphingomyelinase | P17405 | placental ASM, HMU-PC fluorogenic substrate, 60 min | Potency, µM (top dose mostly 57.5 µM), without a hit: at the highest dose activity change, negative = inhibition, hits mostly inhibitors | hit rate 0.006% among 340,000 | AID 504937; further: potency means the concentration at half of the fitted maximal effect
# Target sequence (P17405 47-631 limits assumed): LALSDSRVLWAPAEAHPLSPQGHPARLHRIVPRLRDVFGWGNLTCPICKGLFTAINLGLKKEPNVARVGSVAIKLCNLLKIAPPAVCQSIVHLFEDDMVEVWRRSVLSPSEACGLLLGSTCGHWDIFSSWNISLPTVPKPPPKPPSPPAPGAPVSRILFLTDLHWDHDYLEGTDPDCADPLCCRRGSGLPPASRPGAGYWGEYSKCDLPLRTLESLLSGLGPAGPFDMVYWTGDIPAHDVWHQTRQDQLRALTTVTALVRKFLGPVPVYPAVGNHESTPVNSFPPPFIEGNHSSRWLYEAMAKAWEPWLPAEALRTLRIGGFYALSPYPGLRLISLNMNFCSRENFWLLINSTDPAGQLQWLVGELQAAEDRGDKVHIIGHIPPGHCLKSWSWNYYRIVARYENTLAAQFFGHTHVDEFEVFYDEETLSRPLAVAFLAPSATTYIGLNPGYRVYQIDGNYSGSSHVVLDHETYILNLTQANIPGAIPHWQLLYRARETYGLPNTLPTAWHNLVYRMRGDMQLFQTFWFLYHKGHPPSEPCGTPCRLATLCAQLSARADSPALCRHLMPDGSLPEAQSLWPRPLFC
#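 Human placenta-derived ASM preincubated with compound 10 min at room temperature, then reacted with 9 uM (final) fluorogenic HMU-PC substrate for 60 min at 37 C. Stop solution raises pH to 10; fluorescence read at Ex 386/Em 447 nm.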
# TGFb SMAD3 inh – inhibitors of TGF-b signaling; AID 588855; hit rate 1.2% among 410,000; HepG2 CAGA-GFP TGF-b/SMAD3 reporter, GFP fluorescence, 18 h; TGF-beta stimulated, 500 pg/mL final; Potency, µM (highest dose often 46.1 µM), inactives show top-dose activity, negative = inhibition, hits mostly inhibitors; further: potency means the concentration at half of the fitted maximal effect; on the % scale 0 is the no-effect control and ±100 the full control effect; nearly all actives have a fitted effect of over 65% in size
#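 First, reporter cells (HEPG2 CAGA-GFP) rested 2 h at 37 degrees C. Next, compounds were pinned in and TGF-beta added to 500 pg/mL final. After 18 h, GFP was imaged per cell and summed per well.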
# DT40 TDP1 CPT – growth inhibition of DT40 Tdp1-/-;hTDP1 cells with camptothecin (screen for TDP1 inhibitors); Potency, µM (series often up to 46.2 µM), for inactives: top-dose activity change, negative = growth inhibition, usual class: inhibitors; chicken DT40 Tdp1-/-;hTDP1 cells + 20 nM CPT, ATP luminescence, 48 h; hit rate 12% among 420,000; further: potency means the concentration at half of the fitted maximal effect; on the % scale 0 is the no-effect control and ±100 the full control effect; nearly all actives have a fitted effect of over 55% in size
#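 Chicken DT40 Tdp1-/- cells complemented with human TDP1, 400 cells/well, exposed to compounds plus 20 nM camptothecin for at least 48 h at 37 C; viability read as ATP content by CellTiter-Glo luminescence.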
# Numbers without * were called inactive; ? = inconclusive; / = no result given. Shown are actives, neighbours in structure and some others; about 19% of the full set was active somewhere. Unless noted, the call rests on the fitted dose curve; in most records, active means well fitted curve in the direction sought with a large enough effect; inconclusive means small, poorly fitted or top-dose-only effect, or another doubt; inactive means no such curve, though single readings can be large; an effect the other way counts as inactive or inconclusive.
SMILES,IL1B secr inh,HepG2 tox,TDP1 cell noCPT,ASM inhibitor,TGFb SMAD3 inh,DT40 TDP1 CPT
CNc1nc(N/N=C/c2cc([N+](=O)[O-])ccc2F)nc(Nc2ccccc2)n1,-97*,-26%,7.3µM*,-2%,-28%,13µM*
CCOC(=O)CSc1nc(-c2ccccn2)ncc1OC,33,-25%,4.6µM*,4%,-17%,8.2µM*
CS(=O)(=O)c1ccc(Cl)c(NC(=O)COC(=O)CCN2C(=O)C3CC=CCC3C2=O)c1 (configuration not stated),12,-3%,1%,0%,17%,-3%
Cc1c(C(=O)NCc2cccc(C(F)(F)F)c2)sc(=O)n1Cc1ccc(S(=O)(=O)N(C)C)cc1,?,-12%,?,/,-23%,21µM*
COc1cc(CCC(=O)NCc2ccc3c(c2)CCN3C(=O)c2cccc(C)c2)cc(OC)c1OC,/,-2%,?,/,-3%,-18%
CCOc1ccccc1N1CC(c2nc3ccccc3n2CCCCOc2cc(C)ccc2C)CC1=O (configuration not stated),/,-26%,?,/,-33%,26µM*
CCN(C(=O)C(=O)c1c(C)[nH]c2ccccc12)c1ccccc1,/,-4%,?,/,-12%,?
O=C(NC(=S)N1CCCCCC1)c1cccc([N+](=O)[O-])c1,17,-7%,16µM*,4%,1%,?
COC(=O)[C@@H]1CCCN1Cc1c(C(=O)N2CCOCC2)nc2c(C)cccn12,18,-1%,16%,5%,5%,9%
C=CCn1cc(CN2CCC(C(=O)Nc3cccc(-c4cccc(Cl)c4)c3)CC2)c(C)n1,-6,16µM*,16µM*,-13%,?,16µM*
OCCNCc1cccc(-c2ccccc2)c1O,-8,-26%,-8%,1%,-14%,19%
O=C(NC(=S)Nc1ccccc1N1CCCCC1)c1ccc(-c2cccc([N+](=O)[O-])c2)o1,-11,-8%,23µM*,-9%,-2%,?
COCCNc1nc(NCCNC(C)=O)c2sc(-c3ccccc3)cc2n1,/,-36%,?,/,-31%,?
CCOC(=O)c1c(C)nc2ccccn12,40,8%,-10%,4%,-12%,-6%
CN(C(=O)c1ccc(NC(=O)c2ccco2)cc1)c1ccccc1,-10,7.9µM*,-24%,5%,-2%,?
COc1cccc(-c2ccc3ncnc(NC4CCNCC4)c3c2)c1,/,/,13µM*,/,/,?
Cc1ccc(NC(=O)CCOc2ccccc2C)cc1C,?,3%,?,-2%,2%,3%
Cc1sc2nc(SCC(=O)N(C)c3ccccc3)n(C)c(=O)c2c1C,0,-23%,13µM*,-7%,-27%,18µM*
CCN(C(=O)COC(=O)c1nccnc1N)c1cccc2ccccc12,11,2%,-21%,416%,18%,-2%
O=C(NCc1ccccc1Cl)c1ccc(CSCc2ccccc2Cl)o1,/,-22%,21µM*,/,?,16µM*
COc1cccc(C(=O)NNS(=O)(=O)c2ccccc2)c1,12,-3%,-18%,/,-1%,0%
O=C(COc1ccc(F)cc1Cl)N(Cc1nnc(-c2ccccc2Cl)o1)C1CC1,-11,-3%,16µM*,/,8%,-29%
FC(F)(F)COCC(F)(F)F,/,/,0%,/,/,9%
CN1CCN(c2ccc(CNC(=O)C3(C)Cc4c(-c5ccc6c(c5)OCO6)ccnc4O3)cc2)CC1 (configuration not stated),?,-48%,15µM*,/,18%,?
CCOC(=O)C1CCCN(C(=O)Cn2ncc3c4ccccc4n(Cc4ccccc4)c3c2=O)C1 (configuration not stated),/,-10%,18µM*,/,-23%,?
